Each structure is given as a SMILES string. “And” between values parts separate entries of the source, which are not always exact repeats. Identical values can stand only once. Results filed as inconclusive are left out. Unmarked numbers belong to inactive results. The source made the active and inactive calls. Unless noted, calls come from the whole dose curve; as a rule, active = well fitted curve in the direction sought with a large enough effect; inconclusive = small, poorly fitted or top-dose-only effect, or another doubt; inactive = no such curve, though single readings can be large; an effect the other way counts as inactive or inconclusive.

From PubChem BioAssay (NCATS) come the findings set out here.

The target in assay [1] is Cellular tumor antigen p53 (Homo sapiens) (UniProt P04637). Kind of assay: Primary qHTS for small molecule compounds that upregulate eGFP-tagged delta133p53alpha (in N-terminal) cells. (AID 2060322).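 For activation: series mostly up to about 56 µM; 0% = DMSO vehicle and 100% = reference activator.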 Note: nearly all actives have a fitted effect of over 75% in size. Note: potency is the fitted concentration of half-maximal effect. To be noted: NCI-H358 eGFP-delta133p53alpha fluorescence, 24 h; activation: active compounds read high. Put shortly:
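NCI-H358 cells pre-induced 24 h with 10 ng/ml doxycycline to express N-terminal eGFP-delta133p53alpha, then dosed 24 h at 37C without doxycycline; fixed, Hoechst-stained, GFP intensity by laser scanning cytometry, normalized to DMSO (0%) and 57.5 uM 5-azacytidine (100%).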

In assay [2] the target is Aldehyde dehydrogenase, mitochondrial (Homo sapiens) (UniProt P05091). Kind of assay: qHTS for Inhibitors of the Aldehyde Dehydrogenase Family (ALDH2) Confirmatory screens (AID 2061303; active = well fitted inhibition curve with a large enough effect; title and protocol of this record describe different tests; note: % is set by controls: 0 for no effect and ±100 for the full control effect; nearly all actives have a fitted effect of over 45% in size). In general terms: Quantitative high-throughput screening tests each substance at several concentrations.
The nature of assay [3]: qHTS for Inhibitors of the Aldehyde Dehydrogenase Family (ALDH1A2, ALDH1A3, ALDH2, ALDH3A1) (AID 2061307). Note: % is set by controls: 0 for no effect and ±100 for the full control effect; nearly all actives have a fitted effect of over 50% in size.
The target in assay [4] is Aldehyde dehydrogenase, mitochondrial (Homo sapiens) (UniProt P05091). Kind of assay: qHTS for Inhibitors of the Aldehyde Dehydrogenase Family (ALDH2) Primary screen (AID 2061308).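 Note: plate controls were vehicle for no effect and reference inhibitor for full effect; nearly all actives have a fitted effect of over 55% in size.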
Assay [5] deals with Retinal dehydrogenase 2 (Homo sapiens) (UniProt O94788). The experiment in a line: qHTS for Inhibitors of the Aldehyde Dehydrogenase Family (ALDH1A2) Confirmation screens (AID 2061314). Note: % is set by controls: 0 for no effect and ±100 for the full control effect; nearly all actives have a fitted effect of over 65% in size.
In assay [6] the target is Retinaldehyde dehydrogenase 3 (Homo sapiens) (UniProt P47895). Kind of assay: qHTS for Inhibitors of the Aldehyde Dehydrogenase Family (ALDH1A3) Primary screen (AID 2061315).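 For activity change, negative = inhibition: plate controls were DMSO vehicle for no effect and reference inhibitor for full effect.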 Note: potency is the fitted concentration of half-maximal effect.
Assay [7] has as its target Aldehyde dehydrogenase 1A1 (Homo sapiens) (UniProt P00352). The experiment in a line: qHTS for Inhibitors of the Aldehyde Dehydrogenase Family (ALDH1A1) Confirmatory screens (AID 2061316). For activity change, negative = inhibition: % is set by controls: 0 for no effect and ±100 for the full control effect. Note: nearly all actives have a fitted effect of over 65% in size.
The target in assay [8] is Retinaldehyde dehydrogenase 3 (Homo sapiens) (UniProt P47895). The experiment in a line: qHTS for Inhibitors of the Aldehyde Dehydrogenase Family (ALDH1A3) Validation screen (AID 2061312). Note: % is set by controls: 0 for no effect and ±100 for the full control effect; nearly all actives have a fitted effect of over 45% in size.

Chain of Cellular tumor antigen p53 (Homo sapiens) (P04637 whole entry, looked up): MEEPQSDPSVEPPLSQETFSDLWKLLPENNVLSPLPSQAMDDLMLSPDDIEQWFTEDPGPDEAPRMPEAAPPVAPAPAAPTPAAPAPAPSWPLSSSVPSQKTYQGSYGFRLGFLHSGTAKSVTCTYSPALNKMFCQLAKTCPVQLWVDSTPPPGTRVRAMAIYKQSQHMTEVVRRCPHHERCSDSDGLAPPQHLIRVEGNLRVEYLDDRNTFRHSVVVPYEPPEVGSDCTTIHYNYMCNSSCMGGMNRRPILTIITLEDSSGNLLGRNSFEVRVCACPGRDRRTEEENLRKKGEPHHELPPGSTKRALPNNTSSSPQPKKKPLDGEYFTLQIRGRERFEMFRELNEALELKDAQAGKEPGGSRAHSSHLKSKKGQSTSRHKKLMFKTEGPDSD

Take `C[C@@]1(C(=O)O)CC[C@]2(C)CC[C@]3(C)C4=CC(=O)c5cc(O)c(O)cc5[C@]4(C)CC[C@@]3(C)[C@@H]2C1`: the activation in assay [1] is -19.1%. Besides, the Potency result in assay [2], in assay [3], in assay [4], in assay [5] and in assay [7] was “inactive” each time. In addition, the Potency in assay [6] was 4.47 µM (active).

With `O=C1CN=C(c2cccc(Br)c2)c2oc3ccccc3c2N1`, the activation in assay [1] was -24.3%. In addition, the Potency result in assay [4], in assay [8] and in assay [6] was “inactive” in each case.

As to `Cc1c(N[C@@H](c2nnc(-c3ccc(C#N)cc3)o2)[C@H](C)O)ccc(C#N)c1Cl`, the activation in assay [1] was 21%. Further, the Potency entry in assay [2], in assay [4], in assay [5], in assay [6] and in assay [7] was “inactive” each time.

On to `OC1(c2ccc(Cl)cc2)c2ccccc2C2=NCCN21` (stereo unspecified), for which, in assay [1], the activation was 6.21%. In addition, the Potency entry in assay [4], in assay [8] and in assay [6] was “inactive” in each case.

Take `CC1(C)C(=O)N(c2ccc(C#N)c(C(F)(F)F)c2)C(=S)N1c1ccc(C(N)=O)c(F)c1`: the activation in assay [1] was 1.43%. The Potency result in assay [4], in assay [8] and in assay [6] was “inactive” in each case.

Regarding `Cc1cn(C[C@H](N)C(=O)O)c(=O)n(Cc2cc(-c3ccccc3)sc2C(=O)O)c1=O`, the activation in assay [1] is 8.11%. Also, the Potency entry in assay [4], in assay [8] and in assay [6] was “inactive” in each case.

Take `CC(C)N(CCNC(=O)CN1CCCC1=O)C(C)C`: the activation in assay [1] was -9.94% and -3.34%. Besides, the Potency result in assay [4], in assay [8] and in assay [6] was “inactive” each time.

As to `N#Cc1cn([C@@H]2O[C@H](CO)[C@H](O)[C@@H]2O)c2ncnc(N)c12`, the Potency in assay [1] was 0.0757 µM (active). Besides, the Potency entry in assay [4], in assay [8] and in assay [6] was “inactive” in each case.

In the case of `CC(=O)NCCCOc1ccc(C(=O)N2CCC(N3C(=O)CCc4ccccc43)CC2)cc1`, the activation in assay [1] is -10.5%. Also, the Potency result in assay [4], in assay [8] and in assay [6] was “inactive” throughout.

As to `CCOC(=O)c1ccc(-c2ccc(OC(=O)N(C)Cc3cccc(-c4ccncc4)c3)cc2)cc1`, in assay [1], the activation was -12.9%. Also, the Potency entry in assay [4], in assay [8] and in assay [6] was “inactive” throughout.

With `C[C@H]1CN(Cc2ccc(CC(=O)N3CCC(Nc4cccc(F)c4)CC3)cc2)CCN1`, in assay [1], the activation is -12.4%. Further, the Potency result in assay [4], in assay [8] and in assay [6] was “inactive” in each case.

Regarding `Cc1cccc(NC(=O)N[C@@H]2N=C(c3ccccc3)c3ccccc3N(C)C2=O)c1`, the activation in assay [1] was -11%. The Potency result in assay [4], in assay [8] and in assay [6] was “inactive” each time.

Take `CCCCN1[C@@H]2CC[C@H]1CC(OC(c1ccc(F)cc1)c1ccc(F)cc1)C2` (stereo partly specified): the activation in assay [1] is 2.39%. Besides, the Potency result in assay [4], in assay [8] and in assay [6] was “inactive” each time.

As for `CCN1C[C@]2(OC(=O)c3ccccc3NC(C)=O)CC[C@H](OC)[C@@]34[C@@H]2C[C@@H]([C@@H]13)[C@@]1(O)C[C@H](OC)[C@H]2C[C@@H]4[C@]1(O)[C@H]2OC`, in assay [1], the activation was -6.68%. Besides, the Potency entry in assay [4], in assay [8] and in assay [6] was “inactive” each time.

Turning to `Cn1ncnc1COc1nn2c(-c3c(F)cccc3F)nnc2cc1C1CCC1`, the activation in assay [1] was -7.16%. The Potency entry in assay [4], in assay [8] and in assay [6] was “inactive” in each case.

Turning to `O=C(NCCN1CCC2(CC1)C(=O)NCN2c1cccc(F)c1)c1ccc(F)c(F)c1`, in assay [1], the activation was 18.1%. The Potency entry in assay [4], in assay [8] and in assay [6] was “inactive” each time.

In the case of `Cc1c(Cl)cccc1S(=O)(=O)Nc1nc(CC(=O)N2CCN(C)CC2)cs1`, the activation in assay [1] is -6.21%. Also, the Potency entry in assay [4], in assay [8] and in assay [6] was “inactive” throughout.

As for `COc1cccc(NCC(F)Cn2c3ccc(Br)cc3c3cc(Br)ccc32)c1` (stereo unspecified), the activation in assay [1] was 8.11%. Further, the Potency result in assay [4], in assay [8] and in assay [6] was “inactive” throughout.

For `CNC(=O)N1N=C(c2ccc(N)cc2)c2cc3c(cc2CC1C)OCO3` (stereo unspecified), in assay [1], the activation was 34.7%. The Potency entry in assay [4], in assay [8] and in assay [6] was “inactive” each time.

`CCCCCn1cc(C(=O)Oc2cccc3cccnc23)c2ccccc21`: in assay [1], the activation is -4.77%. The Potency result in assay [4], in assay [8] and in assay [6] was “inactive” each time.

`CC(C)[C@@H](CN1CC[C@@](C)(c2cccc(O)c2)[C@@H](C)C1)NC(=O)[C@H]1Cc2ccc(O)cc2CN1`: the activation in assay [1] is 29.1%. Besides, the Potency result in assay [4], in assay [8] and in assay [6] was “inactive” throughout.

Consider `CCCCCn1cc(C(=O)Cc2ccccc2OC)c2ccccc21`, for which the activation in assay [1] is 3.34%. Moreover, the Potency entry in assay [4], in assay [8] and in assay [6] was “inactive” in each case.

Consider `CCCCCCn1c(=O)c(C(=O)Nc2ccc(C(=O)OCCC)cc2)c(O)c2ccccc21`, for which the activation in assay [1] is 4.3%. The figures for the activity change, negative = inhibition in assay [4] and in assay [6] were 11.3% [at 11.2 µM] and 11.2% [at 11.2 µM], respectively. Further, in assay [8], the Potency entry was “inactive”.

As to `C[C@H]1CN(CC[C@H](O)C2CCCCC2)CC[C@@]1(C)c1cccc(O)c1`, the activation in assay [1] is -6.21%. For the same compound, the Potency entry in assay [4], in assay [8] and in assay [6] was “inactive” throughout.

For `CN(C(=O)Cc1ccccc1)C(CN1CCCC1)c1ccccc1` (stereo unspecified), the activation in assay [1] is -0.477%. The Potency result in assay [4], in assay [8] and in assay [6] was “inactive” throughout.

Consider `NC(=O)c1ncn2c1CN=C(c1ccccc1Br)c1cc(F)ccc1-2`, for which, in assay [1], the activation is -14.3%. The Potency entry in assay [4], in assay [8] and in assay [6] was “inactive” in each case.

Regarding `Cc1ccccc1CN1CCC(N2CCC(n3c(=O)[nH]c4ccccc43)CC2)CC1`, the activation in assay [1] was -15.8%. The Potency entry in assay [4], in assay [8] and in assay [6] was “inactive” each time.

Consider `CN1[C@@H]2CC[C@H]1CC(OC(=O)C1C=Nc3ccccc31)C2` (stereo partly specified), for which the activation in assay [1] was -7.64%. Also, the Potency entry in assay [4], in assay [8] and in assay [6] was “inactive” throughout.

On to `CC(N)Cc1c[nH]c2ccccc12` (stereo unspecified), for which, in assay [1], the activation was 12.4%. The Potency entry in assay [4], in assay [8] and in assay [6] was “inactive” each time.
